Experimental data as given in the supplement of paper PMC8728848.
Many of the other results were omitted from the sample, so the strongest signals are more common in it than they were.

Columns and labels:
Test in all cases: glycan array binding signal (z-score within array); higher = stronger binding
Settings in all cases: glycan notation: IUPAC condensed, linker removed
[1] = biological target: Fuc(a1-2)Gal(b1-3)[Fuc(a1-4)]GlcNAc
In short: (§1)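 The binding signal is a Z-score computed within each array. Data were drawn from 3228 arrays in the Consortium for Functional Glycomics database, restricted to those with a known protein sequence. Scores were averaged over arrays of the same protein sequence at different concentrations or buffers, and over linkers, and negative values can be taken as non-binding.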

[2] = biological target: Fuc(a1-2)[Gal(a1-3)]Gal(b1-4)GlcNAc(b1-2)Man(a1-3)[Fuc(a1-2)[Gal(a1-3)]Gal(b1-4)GlcNAc(b1-2)Man(a1-6)]Man(b1-4)GlcNAc(b1-4)GlcNAc
In short: as §1

[3] = biological target: Fuc(a1-2)[GalNAc(a1-3)]Gal(b1-3)GlcNAc(b1-2)Man(a1-3)[Fuc(a1-2)[GalNAc(a1-3)]Gal(b1-3)GlcNAc(b1-2)Man(a1-6)]Man(b1-4)GlcNAc(b1-4)GlcNAc
In short: as §1

[4] = biological target: Fuc(a1-3)[Gal(b1-4)]GlcNAc(b1-2)Man(a1-3)[Fuc(a1-3)[Gal(b1-4)]GlcNAc(b1-2)Man(a1-6)]Man(b1-4)GlcNAc(b1-4)GlcNAc
In short: as §1

[5] = biological target: Fuc(a1-3)[Gal(b1-4)]GlcNAc(b1-3)Gal(b1-3)[Fuc(a1-4)]GlcNAc
In short: as §1

[6] = biological target: Gal(a1-3)Gal(b1-3)GlcNAc(b1-2)Man(a1-3)[Gal(a1-3)Gal(b1-3)GlcNAc(b1-2)Man(a1-6)]Man(b1-4)GlcNAc(b1-4)GlcNAc
In short: as §1

[7] = biological target: Gal(b1-3)[GlcNAc(b1-6)]GalNAc
In short: as §1

[8] = biological target: Gal(b1-4)GlcNAc(a1-6)Gal(b1-4)GlcNAc
In short: as §1

[9] = biological target: Gal3S(b1-3)[Fuc(a1-4)]GlcNAc
In short: as §1

Gal6S(b1-4)Glc = biological target: Gal6S(b1-4)Glc
In short: as §1

GalNAc(a1-3)Gal = biological target: GalNAc(a1-3)Gal
In short: as §1

[10] = biological target: GlcNAc(a1-4)Gal(b1-4)GlcNAc(b1-3)Gal(b1-4)GlcNAc(b1-3)Gal(b1-4)GlcNAc
In short: as §1

[11] = biological target: GlcNAc(a1-4)Gal(b1-4)GlcNAc(b1-3)Gal(b1-4)[Fuc(a1-3)]GlcNAc(b1-3)Gal(b1-4)[Fuc(a1-3)]GlcNAc
In short: as §1

[12] = biological target: Man(a1-3)[Man(a1-6)]Man(a1-6)[Man(a1-3)]Man
In short: as §1

[13] = biological target: Neu5Ac(a2-3)Gal(b1-3)GalNAc(b1-4)[Neu5Ac(a2-3)]Gal(b1-4)Glc
In short: as §1

[14] = biological target: Neu5Ac(a2-3)Gal(b1-3)GlcNAc
In short: as §1

[15] = biological target: Neu5Ac(a2-3)Gal(b1-4)GlcNAc(b1-3)Gal(b1-4)GlcNAc(b1-3)Gal(b1-4)GlcNAc
In short: as §1

[16] = biological target: Neu5Ac(a2-3)Gal(b1-4)GlcNAc(b1-3)Gal(b1-4)[Fuc(a1-3)]GlcNAc
In short: as §1

[17] = biological target: Neu5Ac(a2-3)Gal(b1-4)GlcNAc(b1-6)[Neu5Ac(a2-3)Gal(b1-3)]GalNAc
In short: as §1

[18] = biological target: Neu5Ac(a2-3)Gal(b1-4)[Fuc(a1-3)]GlcNAc(b1-3)GalNAc
In short: as §1

[19] = biological target: Neu5Ac(a2-3)Gal(b1-4)[Fuc(a1-3)]GlcNAc6S
In short: as §1

[20] = biological target: Neu5Ac(a2-6)Gal(b1-4)GlcNAc(b1-2)Man(a1-6)[GlcNAc(b1-2)Man(a1-3)]Man(b1-4)GlcNAc(b1-4)GlcNAc
In short: as §1

[21] = biological target: Neu5Ac(a2-6)GlcNAc(b1-4)GlcNAc(b1-4)GlcNAc
In short: as §1

[22] = biological target: Neu5Ac(a2-8)Neu5Ac(a2-8)Neu5Ac(a2-8)Neu5Ac(a2-3)[GalNAc(b1-4)]Gal(b1-4)Glc
In short: as §1

[23] = biological target: Neu5Gc(a2-3)Gal(b1-3)[Fuc(a1-4)]GlcNAc
In short: as §1

B1: SAG1 (Toxoplasma gondii), P13664 (protein)
chain: MSVSLHHFIISSGFLTSMFPKAVRRAVTAGVFAAPTLMSFLRCGVMASDPPLVANQVVTCPDKKSTAAVILTPTENHFTLKCPKTALTEPPTLAYSPNRQICPAGTTSSCTSKAVTLSSLIPEAEDSWWTGDSASLDTAGIKLTVPIEKFPVTTQTFVVGCIKGDDAQSCMVTVTVQARASSVVNNVARCSYGADSTLGPVKLSAEGPTTMTLVCGKDGVKVPQDNNQYCSGTTLTGCNEKSFKDILPKLTENPWQGNASSDKGATLTIKKEAFPAESKSVIIGCTGGSPEKHHCTVKLEFAGAAGSAKSAAGTASHVSIFAMVIGLIGSIAACVA
**Q.** For B1, which “glycan array binding signal (z-score)” value [1] is on record?
**A.** 0.139

**Q.** And the “glycan array binding signal (z-score)” value [2]?
**A.** 0.615

**Q.** What about the “glycan array binding signal (z-score)” value [3] of the same binder?
**A.** -0.505

**Q.** What about the “glycan array binding signal (z-score)” value [4] of the same binder?
**A.** 1.86

**Q.** What about the “glycan array binding signal (z-score)” value [5] of the same binder?
**A.** -0.232

**Q.** And the “glycan array binding signal (z-score)” value [6]?
**A.** 1.47

**Q.** What about the “glycan array binding signal (z-score)” value [7] of the same binder?
**A.** -0.229

**Q.** What about the “glycan array binding signal (z-score)” value [8] of the same binder?
**A.** -0.386

**Q.** And the “glycan array binding signal (z-score)” value [9]?
**A.** 7.52

**Q.** What about the “glycan array binding signal (z-score)” value (Gal6S(b1-4)Glc) of the same binder?
**A.** -0.579

**Q.** And the “glycan array binding signal (z-score)” value (GalNAc(a1-3)Gal)?
**A.** -0.761

**Q.** What about the “glycan array binding signal (z-score)” value [10] of the same binder?
**A.** 0.265

**Q.** What about the “glycan array binding signal (z-score)” value [11] of the same binder?
**A.** 2.24

**Q.** What about the “glycan array binding signal (z-score)” value [12] of the same binder?
**A.** -0.442

**Q.** What about the “glycan array binding signal (z-score)” value [13] of the same binder?
**A.** 0.728

**Q.** And the “glycan array binding signal (z-score)” value [14]?
**A.** 0

**Q.** And the “glycan array binding signal (z-score)” value [15]?
**A.** -0.703

**Q.** What about the “glycan array binding signal (z-score)” value [16] of the same binder?
**A.** 1.71

**Q.** What about the “glycan array binding signal (z-score)” value [17] of the same binder?
**A.** 1.61

**Q.** And the “glycan array binding signal (z-score)” value [18]?
**A.** 3.63

**Q.** What about the “glycan array binding signal (z-score)” value [19] of the same binder?
**A.** -0.651

**Q.** And the “glycan array binding signal (z-score)” value [20]?
**A.** -0.2

**Q.** And the “glycan array binding signal (z-score)” value [21]?
**A.** -0.384

**Q.** And the “glycan array binding signal (z-score)” value [22]?
**A.** -0.241

**Q.** And the “glycan array binding signal (z-score)” value [23]?
**A.** 0.031
